# “And” between values parts separate entries of the source, which are not always exact repeats. Equal entries are not always repeated. About 18,000 (4.4%) of roughly 410,000 compounds were called active. Inconclusive results (about 7%) are left out. Cut-off read from the data, not from the text of the source: active = activity change below about -60%; inconclusive = no clear call, values can overlap the other calls; inactive = above about -39%. The sample as a whole holds a higher share of actives than the screen did. Some structures have more than one record in an assay (separate samples or runs), and their calls can disagree.
# Experiment: qHTS Assay for inhibitors of the human cytomegalovirus (HCMV)
# Conditions: HFF cells, HCMV-luciferase reporter, 72 h; at 57.5 µM; stronger effect = lower value
# Outline: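 HFF cells seeded 16 h at 37C, treated with compounds, infected with luciferase-reporter HCMV at MOI 1 PFU/cell; luciferase read at 72 h post infection, normalized to buffer-only and Salinomycin controls.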
# % is set by controls: 0 for no effect and ±100 for the full control effect.
row,SMILES,"activity change, negative = inhibition"
1,CCOC(=O)c1ccc(NC(=O)c2nc(SCc3ccc(F)cc3)ncc2Cl)cc1,13.6% (inactive)
2,O=C(NN=Cc1ccccc1O)NN=Cc1ccccc1O,-96.4% (active)
3,Cc1ccc(S(=O)(=O)N2CCC(C(=O)Nc3cc(C)ccc3C)CC2)cc1,10.8% (inactive)
4,Nc1cc(N2CCCCCC2)c2nonc2c1[N+](=O)[O-],-24.1% (inactive)
5,S=C(Nc1ccc(Br)cc1Cl)NC1CCN(Cc2ccccc2)CC1,-84.5% (active)
6,O=[N+]([O-])c1ccc(Oc2ccc(F)cc2Br)c2ccncc12,-78.1% (active)
7,O=C(CNC(=O)c1ccco1)NNC(=O)c1ccc(Br)cc1,-4.75% (inactive)
8,Cc1nnc(NC(=O)CSc2nc3c([nH]c4ccccc43)c(=O)n2-c2cccc(Cl)c2)s1,-12.8% (inactive)
9,C=CCn1cc(-c2cccc(C(F)(F)F)c2)cc(C#N)c1=O,-25.4% (inactive)
10,COCCn1c(C)cc(C(=O)CSc2nc3ccccc3c(=O)n2C(C)COC)c1C (centres undefined),-66% (active)
11,CC(=O)NCC(=O)N1CCCC(C(=O)c2ccc3c4c(cccc24)CC3)C1 (centres undefined),2.3% (inactive)
12,CC(C)CCNC(=O)CSc1nc2ccccc2nc1Cc1ccc(Cl)cc1,-7.66% (inactive)
13,COCCN(CC(=O)Nc1ccccc1C)S(=O)(=O)c1ccc(S(=O)(=O)N2CCCC2)cc1,26.9% (inactive)
14,Cc1ccc2c(c1)c1c(c(=O)n(-c3ccccc3)c(=O)n1CC(=O)c1ccc(Cl)cc1)n2C,7.77% (inactive)
15,O=C(CSc1nnc(N2CCOCC2)n1-c1cccc(F)c1)N1CCN(c2ccccn2)CC1,-18.8% (inactive)
16,O=C1/C(=C/c2cccs2)SC(=S)N1C1CCS(=O)(=O)C1 (centres undefined),-80.8% (active)
17,CCOc1cc(C(C(=O)NCC2CCCO2)N(C(=O)Cn2nnc3ccccc32)c2cccc(OC)c2)ccc1O (centres undefined),-8.64% (inactive)
18,CCOC(=O)c1c(NC(=O)CSc2cn(CCNC(=O)c3cccc(C(F)(F)F)c3)c3ccccc23)sc2c1CCC2,-7.22% (inactive)
19,CCCC12CN3CC(C)(CN(C1)C3c1ccccc1Cl)C2=O (centres undefined),1.49% (inactive)
20,Cn1cnnc1SCC(=O)NNC(=O)COc1ccc(Br)cc1,-26.5% (inactive)
21,Cc1oc2ccc(O)c(CN3CCCCC3)c2c1C(=O)Nc1cccc(C(F)(F)F)c1,-76.5% (active)
22,COc1cccc(C(CC(=O)NCCN2CCOCC2)NS(=O)(=O)c2ccc(C)cc2)c1OC (centres undefined),-35.5% (inactive)
23,CC(=O)N1c2ccc(S(=O)(=O)N3CCC(C(=O)NCc4ccc(F)cc4)CC3)cc2CC1C (centres undefined),-39.5% (inactive)
24,CCC(=O)N1c2ccccc2CC1C(=O)N1CCN(c2cccc(OC)c2)CC1 (centres undefined),16.8% (inactive)

row,SMILES,"activity change, negative = inhibition"
1,Cc1cccc(N(CC(O)CN(C)C)S(=O)(=O)c2ccccc2)c1 (centres undefined),-26.4% (inactive)
2,O=C(CC(CC(=O)c1ccccc1)c1ccco1)c1ccccc1,-38.2% (inactive)
3,Cc1nn(-c2ccccc2)c(C)c1NC(=O)COC(=O)c1cc(Cl)ccc1O,9.57% (inactive)
4,COc1cccc(CNC(=O)Cn2c(=O)c3cccn3c3ccc(F)cc32)c1OC,44.7% (inactive)
5,Cc1c(NC(=O)Cc2ccccc2)cccc1-c1nc2cccnc2s1,-66.4% (active)
6,COc1cccc2c1cc1c(=O)n(CC(=O)N3CCN(c4cccc(Cl)c4)CC3)nc(C)n12,50.4% (inactive)
7,O=C(NCCc1ccccc1)c1cnc2sc(N3CCCC3)nn2c1=O,-22.6% (inactive)
8,CCOc1ccc(S(=O)(=O)NCCSc2ccccc2)cc1,43.7% (inactive)
9,COC(=O)C1(C)CC1(c1ccccc1)c1ccccc1 (centres undefined),13.4% (inactive)
10,COCCCNC(=O)/C(C#N)=C/c1c(N2CCCCCC2)nc2ccccn2c1=O,-37.9% (inactive)
11,COc1ccc(NC(=O)N(C)C[C@@H]2OCCCC[C@@H](C)Oc3ccc(NC(=O)NC4CCCCC4)cc3C(=O)N([C@H](C)CO)C[C@@H]2C)cc1,1.75% (inactive)
12,CC1CCN(c2ccc([N+](=O)[O-])c(SCCO)c2)CC1,-72.7% (active)
13,CCCCC[C@H](C)N1C[C@@H](COCc2ccccc2)Oc2cc(N3CC[C@@H](N(C)C)C3)ccc2S1(=O)=O,-94.8% (active)
14,Cc1ccccc1CNC(=O)c1cccc(NC(=O)c2nsc3ccccc23)c1,66.7% (inactive)
15,CNc1nc(SC)nc(N(C#N)CC(=O)OC)n1,81.6% (inactive)
16,COc1ccccc1CNCc1ccc(C(=O)O)s1,-9.76% (inactive)
17,O=C(NCCCN1CCCC1=O)c1ccc(S(=O)(=O)Nc2ccccc2)cc1,-28.4% (inactive)
18,CCOC(=O)N1CCc2c(sc3c2c(=O)n(Cc2ccccc2)c(=O)n3CC(=O)Nc2cccc(C)c2)C1,-9.95% (inactive)
19,Cc1cc(O)c(C(c2ccccc2)N2CCN(c3ccccc3F)CC2)c(=O)n1Cc1ccco1 (centres undefined),11.6% (inactive)
20,O=C(Cn1cc(SCc2cccc(Cl)c2)c2ccccc21)N1CCCCC1,24.5% (inactive)
21,O=C(Cc1ccccc1Cl)N1CCOCC1,-27.3% (inactive)
22,CCOC(=O)C1=C(C)NC(C)=C(C(=O)OCC)C1c1ccccn1,1.28% (inactive) and -98.9% (active)
23,CCOC(=O)c1c(-c2cccc(N)c2)cn2ccccc12,17.2% (inactive)
24,CCc1ccccc1NC(=O)CSc1nc(C)c(C(=O)Nc2ccccc2)c(-c2ccc(Cl)cc2)c1C#N,-35.3% (inactive)

row,SMILES,"activity change, negative = inhibition"
1,CCN1CCc2nc3sc(C(=O)Nc4ccccc4OC(F)(F)F)c(N)c3cc2C1,-25.3% (inactive)
2,c1ccc2c(c1)OCC(c1nn3cnnc3s1)O2 (centres undefined),-4.38% (inactive)
3,COc1ccc(N2CCN(C(=O)c3cccs3)CC2)cc1,57.6% (inactive)
4,CCCSc1ncc(Cl)c(C(=O)Nc2c(C(=O)Nc3ccccc3)oc3ccccc23)n1,-20.1% (inactive)
5,COc1cccc(N2CC(NS(=O)(=O)c3ccc(Cl)cc3)CC2=O)c1 (centres undefined),-10.8% (inactive)
6,CCn1c(SCC(=O)NC2CC2)nnc1-c1ccccn1,-72.6% (active)
7,COc1ccc(-c2cc(C(=O)N3CCN(c4ccc(F)cc4)CC3)no2)cc1,-76% (active)
8,COc1ccc(/C=N/OCc2ccccc2C#N)c(OC)c1,50.3% (inactive)
9,COc1ccc(-c2nc(CN3CCC(C(=O)NCCN(CC(C)C)CC(C)C)CC3)c(C)o2)cc1OC,-0.431% (inactive)
10,COc1ccc(N2CC(C(=O)NCCN3C(=O)S/C(=C\c4cccnc4)C3=O)CC2=O)c(OC)c1 (centres undefined),24.9% (inactive)
11,CCOC(=O)C1CCCN(C(=O)Cn2ncc3c(C)n(Cc4ccc(F)cc4)c(C)c3c2=O)C1 (centres undefined),-24.7% (inactive)
12,Cc1nn(-c2ccc([N+](=O)[O-])cc2)c(N)c1-c1ccccc1,-65.4% (active)
13,COc1cc(Cl)c(NC(=O)CC(C)S(=O)(=O)c2cc3c(cc2C)NC(=O)CO3)c(OC)c1 (centres undefined),-4.28% (inactive)
14,O=C(CSc1ccc(-c2ccc(F)cc2)nn1)Nc1ccc2c(c1)OCCO2,16.6% (inactive)
15,CCC(=O)N1c2ccccc2CC1C(=O)N1CCN(c2ccccc2F)CC1 (centres undefined),3.71% (inactive)
16,COc1ccc2[nH]c3c(c2c1)CCN(C(=O)CCC1CCCC1)C3c1ccc(F)cc1 (centres undefined),-81.8% (active)
17,Cn1c(=O)c2c(nc(SCC(=O)Nc3ccc(F)cc3)n2Cc2ccc(Cl)cc2)n(C)c1=O,-3.29% (inactive)
18,CCOc1ccc(-n2cnc3c(=O)[nH]c(N)nc32)cc1,29.7% (inactive)
19,COc1cc(NS(=O)(=O)c2cccs2)cc(OC)c1,16.4% (inactive)
20,COc1cccc(CNC(=O)CCc2nc(-c3ccc(C)cc3)no2)c1,9.74% (inactive)
21,CC(=O)c1ccc(NC(=O)CCc2nc(-c3ccc(C)cc3)no2)cc1,2.06% (inactive)
22,O=c1c2ccccc2nc(/C=C/c2ccc(F)cc2)n1-c1ccccc1O,-99.8% (active)
23,COc1ccc(-c2cc(-c3ccccc3)nc3c2COc2ccc(Cl)cc2-3)cc1,9.57% (inactive)
24,COC(=O)c1cc2n(n1)CCCNC2=O,14.4% (inactive)

row,SMILES,"activity change, negative = inhibition"
1,O=[N+]([O-])c1cccc(/C([O-])=C(/C(=S)Nc2ccccc2F)[n+]2ccccc2)c1,18% (inactive)
2,CCOc1ccc(NC(=O)c2cc3c(=O)n(Cc4cccs4)ccc3nc2C)cc1,-12.4% (inactive)
3,C=CCSc1nc(N)cc(=O)[nH]1,-24.3% (inactive)
4,O=C(c1ccccc1F)N1CCC(c2nc3c(nnn3Cc3cccc(F)c3)c(=O)[nH]2)CC1,67.9% (inactive)
5,CC(NC(=O)c1cc2c(=O)n3ccccc3nc2n(C(C)C)c1=N)c1ccccc1 (centres undefined),0.208% (inactive)
6,CN(CC(=O)Nc1ccccc1C(F)(F)F)C(=O)Cc1ccccc1F,-12.2% (inactive)
7,S=C(Nc1ccc2c(c1)OCO2)N1CCCC1,17.6% (inactive)
8,O=C(CCCC(=O)N(CC(=O)NC1CCCC1)Cc1ccccc1Cl)Nc1ccccn1,-99.6% (active)
9,COc1ccc(-c2nc3sc(CCNC(=O)C(C)(C)C)c(C)n3n2)cc1,-21.2% (inactive)
10,CCOC(=O)N1CCN(C(=O)C2CCN(S(C)(=O)=O)CC2)CC1,-16.6% (inactive)
11,COc1ccc(C(=O)CSc2c(C(C)C)cnc3c2c(=O)n(C)c(=O)n3C)cc1,8.98% (inactive)
12,Cc1ccc(/C=N/NC(=O)COc2ccccc2-c2ccccc2)cc1,-81.9% (active)
13,CC(=O)c1ccc(NC(c2ccc(F)cc2)c2nnc(-c3ccccc3)o2)cc1 (centres undefined),16.8% (inactive)
14,CCCCC(=O)Nc1ccc(C(=O)Nc2cc(C(F)(F)F)ccc2Cl)cc1,-64% (active)
15,O=C(NCCCN1CCCC1=O)C(=O)NCC1OCCN1S(=O)(=O)c1ccc(Br)cc1 (centres undefined),-19.1% (inactive)
16,Cc1ccc(CN(C(=O)COc2ccc(Cl)cc2C)C2CCS(=O)(=O)C2)o1 (centres undefined),51.5% (inactive)
17,O=C(N/N=C/c1c(O)n(C2CC2)c(=S)[nH]c1=O)c1ccccc1,-8.42% (inactive)
18,O=C(C[C@H]1C(=O)N(c2ccc(F)c(F)c2)C[C@@H]1Cc1ccccc1)Nc1ccccc1,-93.1% (active)
19,COC(=O)c1cnn(-c2ccc(C(=O)Nc3ccc(OC(F)(F)F)cc3)cc2)c1N,-14.8% (inactive)
20,COc1cccc(C(=O)Nc2ccc3oc(-c4ccc5ccccc5c4)nc3c2)c1,12.9% (inactive)
21,CC(=O)N1c2ccc(S(=O)(=O)N3CCCC(C(=O)Nc4cccc(Cl)c4)C3)cc2CC1C (centres undefined),-62.5% (active)
22,COc1ccc(S(=O)(=O)c2c(Nc3ccc(C)cc3)sc(C(=O)c3ccc(C)cc3)c2N)cc1,-10.2% (inactive)

# Reference: PubChem BioAssay AID1259415 (National Center for Advancing Translational Sciences (NCATS), 2018)
